# Compound activity as filed in PubChem BioAssay.
# HT1080 IDH1KD tx: qHTS for induction of synthetic lethality in tumor cells producing 2HG: qHTS for the HT-1080-IDH1KD cell line; 360,000 compounds, 2% hits; Potency, µM (doses to about 46.1 µM), inactives show top-dose activity, negative = toxicity, actives largely listed as cytotoxic; HT-1080 IDH1 knockdown viability, ATP luminescence, 48 h;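 note: 0% = DMSO wells and -100% = cell-free medium wells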
#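 Knockdown cells (IDH1KD HT-1080) received compounds 2 h after plating at 750 cells/well and were kept 48 h at 37 °C in 5% FBS RPMI. A CellTiter-Glo luminescence read gave % activity for curve fitting.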
# KB-3-1 tox: qHTS assay for MDR1-selective chemotherapeutics: Primary screen using the parental adenocarcinoma cell KB-3-1; KB-3-1 viability, CellTiter-Glo ATP luminescence, 72 h; Potency, µM (titrated, usually from 46.1 µM), hits mostly cytotoxic; 400,000 compounds, 1.4% hits; AID 1347075, 2019; note: % is set by controls: 0 for no effect and ±100 for the full control effect; nearly all actives have a fitted effect of over 60% in size
#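 Screening of KB-3-1 cells (DMEM, 10% FBS, phenol-red free) ran from lowest to highest compound concentration; after 72 h at 37 °C viability was read luminescently and curves fitted.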
# MCF10A rereplic: A quantitative high throughput screen for small molecules that induce DNA re-replication in MCF 10a normal breast cells; MCF 10A DNA re-replication, Hoechst nuclear intensity, 48 h; Potency, µM (series often up to 46.1 µM), inactives show top-dose activity, positive = re-replication, hits mostly activators; 350,000 compounds, 2.9% hits; AID 624296, 2012; note: % of control where 0% means no effect; nearly all actives have a fitted effect of over 50% in size
# SW480 rerep: A quantitative high throughput screen for small molecules that induce DNA re-replication in SW480 colon adenocarcinoma cells; SW480 DNA re-replication, Hoechst DNA content imaging, 48 h; 340,000 compounds, 1.8% hits; Potency, µM (titrated, usually from 46.1 µM), for inactives: top-dose re-replication activation, most hits filed as activators; note: % of control where 0% means no effect; nearly all actives have a fitted effect of over 55% in size
#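 Hoechst fluorescence of nuclei (405 nm excitation, 500-530 nm emission) measured by plate-scanning imager after 48 hr compound exposure at 37 C; re-replication scored as increased number of nuclei with elevated intensity.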
# KB-V1 MDR tox: qHTS assay for MDR1-selective chemotherapeutics: Primary screen using the drug-selected MDR subline cells KB-V1; 400,000 compounds, 3.4% hits; Potency, µM (top dose mostly 46.1 µM), actives largely listed as cytotoxic; KB-V1 MDR cells viability, CellTiter-Glo, 72 h; AID 1347076, 2019; note: % is set by controls: 0 for no effect and ±100 for the full control effect; nearly all actives have a fitted effect of over 60% in size
#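 Cells of the MDR subline KB-V1 are plated, dosed with compound at multiple concentrations, and incubated 72 h at 37 degrees C; CellTiter-Glo is then added and luminescence read after 10 min.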
# HT1080-NT tox: qHTS for induction of synthetic lethality in tumor cells producing 2HG: qHTS for the HT-1080-NT fibrosarcoma cell line; HT-1080-NT fibrosarcoma viability, CellTiter-Glo ATP luminescence, 48 h; AID 686970, 2013; 360,000 compounds, 1.6% hits; Potency, µM (doses to about 46.1 µM), inactives show top-dose activity, negative = less viability, hits mostly cytotoxic;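 note: NT is the 2HG producing partner of a matched IDH1 knockdown line; 0% = DMSO-treated cells and -100% = media-only wells without cells; nearly all actives have a fitted effect of over 55% in size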
#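 Viability by CellTiter-Glo luminescence after 48 h compound exposure at 37C of HT-1080-NT cells (750/well, RPMI, 5% FBS). % activity scaled between DMSO wells and medium-only wells, then curve-fitted and categorized by curve class.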
# Numbers without * were called inactive; i = inactive; u = inconclusive; x = not tested or not shown; ! = not active in a repeat; [ ] = dose if it differs, or a comment. Rows were chosen to be rich in hits. Some 8% of all compounds tested hit in one or more screens of this group. Calls come from the whole dose curve; as a rule, active = well fitted curve in the direction sought with a large enough effect; inconclusive = small, poorly fitted or top-dose-only effect, or another doubt; inactive = no such curve, though single readings can be large; an effect the other way counts as inactive or inconclusive. Potency is the fitted concentration of half-maximal effect.
SMILES,HT1080 IDH1KD tx,KB-3-1 tox,MCF10A rereplic,SW480 rerep,KB-V1 MDR tox,HT1080-NT tox
COc1ccc(CC(N)c2csc(NC(=O)c3ccc(OC)cc3)n2)cc1 (stereo unspecified),-22.1%,i,x,x,i,u
CCOC(=O)N1CCC(NC(=O)c2cnn(-c3ccc(F)cc3F)c2C2CCN(C(=O)OC(C)(C)C)CC2)CC1,x,i,x,x,i,x
CCC(=O)c1ccc(/C=C/c2nc3ccccc3n2C)o1,-5.7%,i,8.2µM*,18.4µM*,i,-21.5%
Cc1cccc(N(CC(=O)N2CCN(c3ccccc3F)CC2)S(C)(=O)=O)c1,0.1%,i,-2.2%,-0.5%,i,2.2%
COc1ccc(NS(=O)(=O)c2cc(Br)cc3c2N(C(C)=O)CC3)cc1,11.6µM*,4.11µM*,18.4µM*,6.51µM*,9.2µM*,18.4µM*
Cc1cc(=O)[nH]c2ccc(O)cc12,x,i,x,x,i,x
CCOc1ccc(C(C)=O)cc1CN1C(=O)c2ccccc2S1(=O)=O,-16.1%,i,2.5%,-12.0%,u,u
Cc1ccc(-c2cn3c(n2)sc2cc(C(=O)NCCCN4CCCCCC4)ccc23)cc1,x,i,x,x,i,x
O=C(NC(=S)Nc1ccccc1O)c1ccc(-c2ccc(Cl)cc2)o1,u,u,16.4µM*,13.8%,i,u
CCc1nnc(NC(=O)CSc2nc(-c3ccc(F)cc3)cc(-c3ccccc3)c2C#N)s1,4.3%,i,11.6µM*,9.7%,i,0.3%
O=S(=O)([N-]c1nc2ccccc2nc1-n1cc[n+](Cc2ccccc2)c1)c1ccc(Br)cc1,3.3%,i,18.4µM*,18.4µM*,i,0.7%
CCOc1ccccc1C(=O)Nc1cc(C(=O)NCCc2ccccc2)ccc1Cl,16.1%,i,0.0%,2.7%,i,2.3%
Cc1nnsc1C(=O)N/N=C/c1ccc2ccccc2c1O,3.66µM*,i,u,u,i,4.11µM*
O=C(c1ccc2snnc2c1)N1CCCCC1,7.9%,i,-7.3%,-4.4%,i,12.1%
CN(C)CCCNc1nc2cc(-c3cccc(Cl)c3)sc2c(=O)n1C,16.4µM*,i,x,x,i,u
O=C(Nc1cccc(Oc2ccc3c(c2)C(=O)NC3=O)c1)c1cccs1,2.0%,i,4.1%,-2.6%,u,1.0%
CCN(Cc1ccc(C#CCCO)cc1)CC1CCCN(CCc2cccc(OC)c2)C1 (stereo unspecified),-8.6%,i,u,u,i,-19.5%
COc1cccc2c1OC[C@@H](CO)[C@H]2N(C)C(=O)Nc1ccc(Cl)cc1,u,i,15.8%,4.2%,14.6µM*,-8.0%
C[C@@H](O)CNC(=O)c1[nH]cnc1C(=O)Nc1ccc(CNC(=O)OC(C)(C)C)cc1,-6.7%,i,x,x,i,-6.9%
COc1ccc(S(=O)(=O)N(C)Cc2cccs2)cc1Br,1.6%,i,14.6%,-0.2%,i,4.0%
COc1ccc(CC(=O)Nc2ccc(S(=O)(=O)Nc3ncccn3)cc2)cc1OC,15.7%,i,-19.2%,16.4µM*,i,-4.5%
CC(C)Oc1ccc(CN=C(N)N=C(N)N)cc1Cl,u,u,15.7%,21.2%,i,u
CCOC(=O)c1c(NC(=O)c2cc(-c3ccc(OC)c(OC)c3)on2)sc(C)c1C,x,i,x,x,i,x
CCc1cccc2c(C(=O)CN3C(=O)C(=O)N(C4CCCC4)C3=O)c[nH]c12,-2.7%,i,16.0%,-4.0%,i,-3.0%
CC(=O)Nc1ccc(SCC(=O)c2ccc(Br)s2)cc1,18.4µM*,i,u,4.2%,i,25.9µM*
SMILES,HT1080 IDH1KD tx,KB-3-1 tox,MCF10A rereplic,SW480 rerep,KB-V1 MDR tox,HT1080-NT tox
c1ccc(CN=C(NCc2ccccc2)NCc2ccccc2)cc1,16.4µM*,u,u,u,i,u
CC(Sc1nnc(-c2cccs2)n1-c1ccccc1)C(=O)NCc1ccc2c(c1)OCO2 (stereo unspecified),-0.7%,i,-11.3%,12.7%,8.2µM*,-0.5%
COc1ccc(C2C(C(C)=O)=C(O)C(=O)N2c2nccs2)c(OC)c1 (stereo unspecified),-1.5%,i,3.1%,20.6µM*,i,10.2%
c1ccc(CN=C2NN=C(c3ccccc3)CS2)cc1,-8.6%,u,5.6%,0.7%,i,-11.2%
CC/C(=N\NC(=O)c1c(-c2ccccc2)noc1C)c1ccc(C)o1,15.7%,i,17.1%,1.7%,13µM*,7.4%
CN(C)C1=NC[C@H](Cc2ccccc2)N1CCCC1CCCCC1,u,i,14.4%,-55.5%[9.22 µM],i,-15.7%
CCN(CC)c1ccc(/C=N/Nc2nc(C)cc(C)n2)cc1,-9.2%,i,u,18.4µM*,i,-5.6%
Brc1ccccc1-c1nnc2sc(-c3ccc4c(c3)OCCO4)nn12,x,i,6.51µM*,u,u,x
Oc1ccc(C(=Nc2ccccc2)c2ccccc2)c(O)c1,-10.8%,i,u,23.7%,u,-2.5%
COc1ccc(-c2ccc3oc(-c4ccc(OC)cc4)c(C#CCO)c3c2)cc1,16.4µM*,i,u,25.9µM*,i,20.6µM*
COC(=O)c1[nH]c2ccccc2c1NC(=O)CN1CCN(C/C=C/c2ccccc2)CC1,u,i,9.2%,15.8%,u,u
COC(=O)c1ccc(CN=C(NS(=O)(=O)c2ccccc2)c2ccccc2)cc1,-1.0%,i,-0.4%,2.1%,i,-1.8%
Cc1ccc2nc(SCC(=O)Nc3cccc(S(=O)(=O)N(C)C)c3)[nH]c2c1,-12.9%,i,u,0.7%,u,-14.9%
Nc1nc2ccccc2n1C(=O)c1ccco1,-18.2%,i,17.1%,5.9%,i,-6.6%
COc1cc(/C=C(\C#N)c2nc3ccccc3[nH]2)ccc1Oc1ccc([N+](=O)[O-])cn1,u,i,u,21.4%,i,u
COc1ccc(CN([C@H](C)CO)S(=O)(=O)N(Cc2ccccc2)[C@H](CO)C(C)C)cc1,8.1%,i,-11.1%,-15.4%,i,12.4%
Cc1ccc(C)c(S(=O)(=O)N2CCCC2CNC(=O)C(=O)NCc2ccccc2C)c1 (stereo unspecified),-16.3%,i,-6.5%,3.66µM*,i,-21.0%
COc1ccc(CN(C(=O)c2ccco2)c2ccc(C)c(C)c2)cc1,20.6µM*,16.4µM*,10.3µM*,16.4µM*,u,u
Cc1ccc2cc3cc(C(=O)NCc4ccco4)oc3nc2c1,x,3.55µM*,17.0%,-4.0%,i,x
